Results as given in publication PMC4336329 (PLoS ONE, 2015).
Screen size: about 310,000 compounds; about 14,000 (4.5%) showed an effect of 50% or more. The effect is printed as a negative number. The full list was thinned out, with strong results kept by preference.

Each compound was assayed against human ether-à-go-go-related gene (hERG) potassium channel (human, UniProt Q12809) (assay: primary screen, population patch clamp on CHO cells stably expressing hERG; higher = less effect of the substance).
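Further: peak tail current of the secondary pulse compared with the same well before compound.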

Sequence of human ether-à-go-go-related gene (hERG) potassium channel (Q12809 whole entry, looked up): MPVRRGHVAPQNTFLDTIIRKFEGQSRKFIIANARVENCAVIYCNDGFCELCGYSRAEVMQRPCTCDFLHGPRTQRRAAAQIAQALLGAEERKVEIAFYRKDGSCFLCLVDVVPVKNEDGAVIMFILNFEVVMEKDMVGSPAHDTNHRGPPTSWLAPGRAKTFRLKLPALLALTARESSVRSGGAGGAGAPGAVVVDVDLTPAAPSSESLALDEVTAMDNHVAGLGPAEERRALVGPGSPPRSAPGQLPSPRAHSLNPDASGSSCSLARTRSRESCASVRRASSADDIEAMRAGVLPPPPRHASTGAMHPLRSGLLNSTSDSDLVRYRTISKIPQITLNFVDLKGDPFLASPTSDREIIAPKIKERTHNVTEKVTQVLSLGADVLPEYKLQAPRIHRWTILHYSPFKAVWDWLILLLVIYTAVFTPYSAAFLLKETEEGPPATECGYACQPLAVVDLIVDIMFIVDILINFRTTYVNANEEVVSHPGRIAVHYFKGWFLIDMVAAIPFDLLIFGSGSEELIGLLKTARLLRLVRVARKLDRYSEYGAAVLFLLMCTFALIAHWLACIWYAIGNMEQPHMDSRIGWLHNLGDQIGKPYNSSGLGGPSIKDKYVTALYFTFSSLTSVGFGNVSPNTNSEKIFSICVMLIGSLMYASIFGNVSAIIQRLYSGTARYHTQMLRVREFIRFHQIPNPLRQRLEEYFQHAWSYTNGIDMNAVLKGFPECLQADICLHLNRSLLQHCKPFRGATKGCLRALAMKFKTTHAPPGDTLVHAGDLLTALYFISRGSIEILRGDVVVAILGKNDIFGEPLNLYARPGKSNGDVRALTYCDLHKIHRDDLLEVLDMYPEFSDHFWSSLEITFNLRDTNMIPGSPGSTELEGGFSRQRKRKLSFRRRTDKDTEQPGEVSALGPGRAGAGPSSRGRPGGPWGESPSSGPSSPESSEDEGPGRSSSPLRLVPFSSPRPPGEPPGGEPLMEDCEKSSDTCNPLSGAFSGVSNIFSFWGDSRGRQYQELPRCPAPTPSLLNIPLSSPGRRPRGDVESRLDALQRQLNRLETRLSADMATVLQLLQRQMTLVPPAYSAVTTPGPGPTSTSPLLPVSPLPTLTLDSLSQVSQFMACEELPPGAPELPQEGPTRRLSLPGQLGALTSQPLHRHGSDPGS

| Compound | hERG current change (%, negative = inhibition) at 10uM |
| --- | --- |
| COCCNC(=O)C(c1cccs1)N(CCc1ccccc1)C(=O)Cn1nnc2ccccc21 (stereo not drawn) | 6.51% |
| CC(C)(C)c1csc(NC(=O)c2ccncc2)n1 | -33.7% |
| COc1ccc(NC(=O)NC2CC3CCCC(C2)N3Cc2ccccc2)cc1 (stereo not drawn) | -50.1% |
| CN(c1ccccc1)S(=O)(=O)c1ccc(Cl)c(C(=O)NCC(c2ccco2)N2CCCC2)c1 (stereo not drawn) | -50.9% |
| CN(CC1CCCN(CCc2ccc(F)cc2)C1)C(=O)CCC(F)(F)F (stereo not drawn) | -63% |
| CSc1nc2sc3c(c2c(=O)[nH]1)CC(C)(C)OC3 | 13.8% |
| Cc1ccc(C)c(S(=O)(=O)N2CCN(C(=O)C3CCN(C(=O)c4ccc(F)cc4)CC3)CC2)c1 | -30.6% |
| O=C(CCC1CCCN(Cc2ccc3c(c2)CCO3)C1)NCc1ccc(F)c(F)c1 (stereo not drawn) | -63.7% |
| Cc1cc(C(=O)COC(=O)CC2Sc3ccccc3NC2=O)c(C)n1-c1ccccc1 (stereo not drawn) | 28% |
| CN(Cc1ccccc1)C(=O)COC(=O)c1ccc(S(=O)(=O)N(C)C)cc1 | -2.9% |
| COc1ccccc1C(=O)NCC(=O)OCC(=O)c1ccc2c(c1)-c1ccccc1C2 | -0.208% |
| Nc1nc(Oc2ccc(F)cc2)c(Br)c(=O)[nH]1 | 7.49% |
| CCOC(=O)N1CCN(C(=O)c2oc(=O)c3ccccc3c2-c2ccc(C)cc2)CC1 | -31.4% |
| COc1ccc(Nc2nc(-c3cc4cccc(OC)c4oc3=O)cs2)cc1 | 11.6% |
| COC(=O)C1=C(c2ccc(F)cc2OCc2ccccc2)C[C@@H]2CC[C@H]1N2C(=O)NCc1ccccc1 | -1.03% |
| Cc1cc(C)c(S(=O)(=O)N2CCCOC2CNC(=O)C(=O)NCc2cccnc2)c(C)c1 (stereo not drawn) | 8.23% |
| Cc1cc(Nc2ccc3c(c2)OCCO3)c2cccc(C)c2n1.Cl | -40.7% |
| CCCCC(=O)N1C/C=C\C(c2ccc(OC)cc2)N(Cc2ccc(F)cc2)C(=O)[C@H]1Cc1ccccc1 (stereo partly drawn) | 7.51% |
| O=C1CCCc2c1cc(C(=O)O)c(=O)n2-c1ccccc1 | 13.9% |
| CC(C)=CCN1CCN(Cc2cccc3nccnc23)CC1CCO (stereo not drawn) | -8.42% |
| Cc1ccc(C(=O)N/C(=C/c2ccc(-c3ccc([N+](=O)[O-])cc3)o2)C(=O)NCCCN(C)C)cc1 | -73.7% |
| Cc1ccc(NS(=O)(=O)c2ccc(-c3cnc(C4CC4)o3)cc2)c(C)c1 | 2.08% |
| CN(C(=O)c1ccccc1C(=O)OCC(=O)Nc1ccc(OC(F)F)cc1)c1ccccc1 | -54% |
| Cc1cc(N2CCOCC2)nc2ccc(NC(=S)NC(C)C)cc12 | -12.4% |

| Compound | hERG current change (%, negative = inhibition) at 10uM |
| --- | --- |
| CN(C)c1ccc(C(CNS(=O)(=O)c2ccc([N+](=O)[O-])cc2)N2CCOCC2)cc1 (stereo not drawn) | -25.9% |
| CSCC[C@H](NC(=O)OC(C)(C)C)c1nnc(SCC(=O)Nc2ccc(C)cc2C)o1 | -50.1% |
| O=C(NC1CCCC1)c1ccc(CSc2nc3ccncc3n2Cc2ccc(F)cc2)cc1 | -40.7% |
| CCN(CC)CCNC(=S)Nc1ccc(Cl)cc1 | -21.7% |
| Cc1cccc(OCC(=O)N2CCN(Cc3ccncc3)CC2)c1.O=C(O)C(=O)O | 8.94% |
| COc1ccc(CCN(C)CCCC(C#N)(c2cc(OC)c(OC)c(OC)c2)C(C)C)cc1OC.Cl (stereo not drawn) | -64.1% |
| O=C(CN1CCN(Cc2ccccc2)CC1)N/N=C/c1cccs1 | -22.9% |
| COc1ccc(C(=O)c2sc(Nc3ccccc3)nc2N)cc1 | 18.1% |
| COc1ccc(CC2(CO)CCN(Cc3ccc(NC(C)=O)cc3)CC2)cc1 | -57.4% |
| Cc1sc(NC(=O)CN(Cc2ccccc2)C(=O)C(C)C)c(C(N)=O)c1C | -0.293% |
| CNC(=O)c1nnc(Cc2ccc(F)cc2)o1 | 9.51% |
| Cc1c(C(=O)N2CCN(c3ccccc3)CC2)sc2ncnc(N3CCN(c4ccccn4)CC3)c12 | -35.1% |
| CC(C)Cn1c(N)c(C(=O)COC(=O)c2cc(-c3ccccc3)nc3ccccc23)c(=O)n(C)c1=O | -8.18% |
| Cc1cnc2cc(Cl)c(Cl)cc2n1 | 18.2% |
| CCCC(=O)N(c1ccc(C(=O)O)cc1)c1nc(-c2ccccc2)c(C)s1 | 14.2% |
| O=C(Cn1c(=O)cnc2ccccc21)Nc1cccc(S(=O)(=O)N2CCOCC2)c1 | -21% |
| O=C(COc1ccc(Cl)cc1Cl)N1CCCN(C(=O)COc2ccc(Cl)cc2Cl)CC1 | -47.2% |
| Cc1ccc(NC(=O)C2CCCN(C(=O)c3ccc(Cl)cc3)C2)cc1C (stereo not drawn) | -19.6% |
| CCc1nn(C(C)C(=O)N2CCN(c3ccccc3)CC2)c(=O)c2cc3occc3n12 (stereo not drawn) | -25.3% |
| CCOc1ccc(OCC)c(NC(=O)C2CCN(S(=O)(=O)c3cccnc3)CC2)c1 | -29.9% |
| CCc1ccc(N(C(=O)c2csnn2)C(C(=O)NC(C)(C)C)c2ccccn2)cc1 (stereo not drawn) | -42.7% |
| O=C(NC(Cc1c[nH]c2ccccc12)C(=O)O)c1ccccc1 (stereo not drawn) | 1.22% |
| CCN(CC)CCOc1nc(C)nc2c1oc1ccccc12.Cl | -64.6% |
| C=CCC1NS(=O)(=O)OC2CCCC12 (stereo not drawn) | 10.6% |
